From PubChem BioAssay
Calls of active or inactive are those of the source.

target: Homeobox protein Hox-A13 (Mus musculus) (UniProt Q62424); experiment: disruptors of Hoxa13 oligonucleotide interaction – biochemical, fluorescence polarization, labeled oligonucleotide, primary screen (AID 1185); settings: Hoxa13:DNA binding, 15 min, higher = more signal, called active from +8 up or from −8 down
Sequence (Q62424 whole entry, looked up): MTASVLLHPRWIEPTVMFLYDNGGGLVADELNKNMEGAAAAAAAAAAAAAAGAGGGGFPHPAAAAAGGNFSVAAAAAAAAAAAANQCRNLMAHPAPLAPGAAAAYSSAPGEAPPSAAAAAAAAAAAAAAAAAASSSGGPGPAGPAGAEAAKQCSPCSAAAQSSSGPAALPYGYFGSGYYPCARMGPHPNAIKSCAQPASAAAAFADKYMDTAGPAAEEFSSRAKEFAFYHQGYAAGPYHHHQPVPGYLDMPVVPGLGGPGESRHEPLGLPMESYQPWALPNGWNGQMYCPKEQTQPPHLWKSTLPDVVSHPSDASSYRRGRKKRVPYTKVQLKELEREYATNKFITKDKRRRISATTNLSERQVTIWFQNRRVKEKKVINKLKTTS

z-score, inactive:
CCCNC(=O)OC[C@H]1O[C@H](CCON=C(C)CCN2CCCc3nc(C)c(C)cc32)C=C[C@@H]1Oc1ccc(OC)cc1 -5.56
CCOC(=O)[C@H](Cc1ccccc1)NC(=O)CCC1CC(OC(=O)NCc2ccc3c(c2)OCO3)CC2(CCCC(COC(=O)NCCc3ccccc3OC)O2)O1 (stereo partly drawn) -4
COC(=O)CC=C[C@@H](C)[C@H](OCc1cccc(-c2ccccc2)c1)C1CCCCC1 -1.35
COC(=O)[C@@H]1CC[C@@H](C)[C@H](c2ccc(Br)cc2)N1 -1.98
CCN1C(=O)[C@H]2[C@H]3[C@H](O)[C@H](O)CC(=NNC(=O)OCc4ccc(OC)cc4)[C@@H]3CC[C@H]2C1=O -1.25
CO[C@H]1COC(=O)CC=C[C@H](C)[C@@H](OC)COC(=O)[C@H](C)COC(=O)CC=C[C@@H]1C 0.296
CO[C@H]1COC(=O)[C@@H]2CCCN2C(=O)CC=C[C@@H](C)[C@H](OC)COC(=O)[C@@H](OCc2ccccc2)C=C[C@@H]1C -1.53
COc1ccc(O[C@H]2C=C[C@@H](c3ccccc3)O[C@@H]2CON=C2[C@H]3CCn4c(=O)n(-c5ccccc5)c(=O)n4[C@H]3[C@H](O)[C@@H]3O[C@H]23)cc1 -4.59
